For 33 targets, log2 fold change results are on record in the supplement of paper PMC10849652.

The full data set covers some 8,800 targets. This sample favours those with a hit. About 0.5% of all pairs of compound and target were hits.

Sequence of UniProt P04844 (P04844 whole entry, looked up): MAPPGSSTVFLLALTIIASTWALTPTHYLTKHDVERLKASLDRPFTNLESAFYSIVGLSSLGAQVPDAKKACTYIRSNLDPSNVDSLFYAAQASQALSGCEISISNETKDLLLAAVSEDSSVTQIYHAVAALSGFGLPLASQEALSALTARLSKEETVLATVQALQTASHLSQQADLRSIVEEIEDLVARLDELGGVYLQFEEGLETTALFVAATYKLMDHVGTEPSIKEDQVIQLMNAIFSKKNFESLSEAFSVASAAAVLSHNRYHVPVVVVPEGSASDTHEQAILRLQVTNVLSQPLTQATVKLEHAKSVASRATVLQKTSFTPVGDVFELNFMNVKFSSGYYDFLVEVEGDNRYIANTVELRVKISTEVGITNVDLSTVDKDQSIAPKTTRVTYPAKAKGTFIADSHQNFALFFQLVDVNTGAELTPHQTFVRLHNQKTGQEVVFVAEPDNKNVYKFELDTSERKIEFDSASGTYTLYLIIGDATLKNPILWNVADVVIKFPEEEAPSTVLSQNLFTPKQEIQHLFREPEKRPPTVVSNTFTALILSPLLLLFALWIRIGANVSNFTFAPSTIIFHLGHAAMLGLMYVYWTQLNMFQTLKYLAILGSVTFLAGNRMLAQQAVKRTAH
Sequence of UniProt Q9H1K0 (Q9H1K0 whole entry, looked up): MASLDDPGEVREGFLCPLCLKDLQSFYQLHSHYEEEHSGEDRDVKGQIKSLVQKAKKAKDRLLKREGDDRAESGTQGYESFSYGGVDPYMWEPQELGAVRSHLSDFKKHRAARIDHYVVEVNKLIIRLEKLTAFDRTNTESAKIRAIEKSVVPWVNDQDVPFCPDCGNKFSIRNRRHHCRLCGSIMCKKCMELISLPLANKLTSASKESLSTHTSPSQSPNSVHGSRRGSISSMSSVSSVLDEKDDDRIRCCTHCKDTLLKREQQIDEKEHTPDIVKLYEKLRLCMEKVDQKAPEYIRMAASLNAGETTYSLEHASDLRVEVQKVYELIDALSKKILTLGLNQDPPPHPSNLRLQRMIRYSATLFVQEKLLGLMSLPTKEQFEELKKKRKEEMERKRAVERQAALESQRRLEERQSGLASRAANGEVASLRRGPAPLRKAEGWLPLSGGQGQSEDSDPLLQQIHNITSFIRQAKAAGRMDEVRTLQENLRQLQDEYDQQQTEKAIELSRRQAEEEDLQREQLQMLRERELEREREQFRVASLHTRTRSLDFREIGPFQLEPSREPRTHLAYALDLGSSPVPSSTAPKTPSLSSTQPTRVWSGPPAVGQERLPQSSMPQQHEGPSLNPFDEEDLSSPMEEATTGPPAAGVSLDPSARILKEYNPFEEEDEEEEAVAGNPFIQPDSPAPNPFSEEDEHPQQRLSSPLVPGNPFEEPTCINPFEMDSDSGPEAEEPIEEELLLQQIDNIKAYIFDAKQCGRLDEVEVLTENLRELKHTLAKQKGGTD
Sequence of UniProt O15541 (O15541 whole entry, looked up): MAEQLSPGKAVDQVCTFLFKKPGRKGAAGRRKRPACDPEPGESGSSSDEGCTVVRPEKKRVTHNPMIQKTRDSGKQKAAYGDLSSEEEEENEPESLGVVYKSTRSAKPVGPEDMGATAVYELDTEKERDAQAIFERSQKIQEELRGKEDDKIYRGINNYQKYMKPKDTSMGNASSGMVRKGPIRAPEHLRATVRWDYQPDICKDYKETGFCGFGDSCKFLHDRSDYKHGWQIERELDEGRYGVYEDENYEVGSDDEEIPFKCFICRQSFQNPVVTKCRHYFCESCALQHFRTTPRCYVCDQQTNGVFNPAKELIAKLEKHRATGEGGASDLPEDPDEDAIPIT
Sequence of UniProt P28702 (P28702 whole entry, looked up): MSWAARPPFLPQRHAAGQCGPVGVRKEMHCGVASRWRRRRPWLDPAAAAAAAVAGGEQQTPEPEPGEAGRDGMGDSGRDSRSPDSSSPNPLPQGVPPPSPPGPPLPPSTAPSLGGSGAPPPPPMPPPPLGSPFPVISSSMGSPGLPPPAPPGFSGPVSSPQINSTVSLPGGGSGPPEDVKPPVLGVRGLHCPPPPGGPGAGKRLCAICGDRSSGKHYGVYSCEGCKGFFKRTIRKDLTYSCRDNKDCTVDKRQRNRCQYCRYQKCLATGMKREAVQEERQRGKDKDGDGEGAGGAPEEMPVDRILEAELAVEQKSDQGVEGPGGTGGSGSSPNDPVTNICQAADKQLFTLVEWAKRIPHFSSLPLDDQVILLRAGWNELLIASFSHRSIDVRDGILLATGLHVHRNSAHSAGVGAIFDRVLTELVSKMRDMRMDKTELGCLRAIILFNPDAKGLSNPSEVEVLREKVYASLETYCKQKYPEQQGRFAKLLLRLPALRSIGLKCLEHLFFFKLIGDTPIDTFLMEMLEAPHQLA
Sequence of UniProt Q9BWF3 (Q9BWF3 whole entry, looked up): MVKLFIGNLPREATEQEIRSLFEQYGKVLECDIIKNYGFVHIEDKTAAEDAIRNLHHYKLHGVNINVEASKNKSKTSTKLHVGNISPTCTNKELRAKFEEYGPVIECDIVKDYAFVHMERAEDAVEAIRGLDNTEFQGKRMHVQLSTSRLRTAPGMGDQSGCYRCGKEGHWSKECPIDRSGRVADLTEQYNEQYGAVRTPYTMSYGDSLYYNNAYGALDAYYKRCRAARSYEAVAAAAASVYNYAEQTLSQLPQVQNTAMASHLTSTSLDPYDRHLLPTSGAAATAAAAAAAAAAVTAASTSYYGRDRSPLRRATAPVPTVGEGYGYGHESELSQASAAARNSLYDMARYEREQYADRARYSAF
Sequence of UniProt Q9UKL0 (Q9UKL0 whole entry, looked up): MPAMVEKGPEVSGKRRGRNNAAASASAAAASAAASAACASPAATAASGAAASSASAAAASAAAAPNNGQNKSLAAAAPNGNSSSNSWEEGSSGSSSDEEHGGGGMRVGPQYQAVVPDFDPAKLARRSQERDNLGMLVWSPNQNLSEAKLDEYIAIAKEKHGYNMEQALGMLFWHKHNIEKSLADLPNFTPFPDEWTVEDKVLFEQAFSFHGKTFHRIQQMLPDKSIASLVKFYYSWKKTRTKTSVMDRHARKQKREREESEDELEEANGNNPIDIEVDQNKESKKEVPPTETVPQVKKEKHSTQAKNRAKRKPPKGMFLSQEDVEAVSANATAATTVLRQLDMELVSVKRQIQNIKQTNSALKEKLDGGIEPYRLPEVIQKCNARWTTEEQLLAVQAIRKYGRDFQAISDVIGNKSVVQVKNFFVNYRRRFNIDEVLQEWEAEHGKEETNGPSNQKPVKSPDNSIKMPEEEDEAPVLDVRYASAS
Sequence of UniProt O95248 (O95248 whole entry, looked up): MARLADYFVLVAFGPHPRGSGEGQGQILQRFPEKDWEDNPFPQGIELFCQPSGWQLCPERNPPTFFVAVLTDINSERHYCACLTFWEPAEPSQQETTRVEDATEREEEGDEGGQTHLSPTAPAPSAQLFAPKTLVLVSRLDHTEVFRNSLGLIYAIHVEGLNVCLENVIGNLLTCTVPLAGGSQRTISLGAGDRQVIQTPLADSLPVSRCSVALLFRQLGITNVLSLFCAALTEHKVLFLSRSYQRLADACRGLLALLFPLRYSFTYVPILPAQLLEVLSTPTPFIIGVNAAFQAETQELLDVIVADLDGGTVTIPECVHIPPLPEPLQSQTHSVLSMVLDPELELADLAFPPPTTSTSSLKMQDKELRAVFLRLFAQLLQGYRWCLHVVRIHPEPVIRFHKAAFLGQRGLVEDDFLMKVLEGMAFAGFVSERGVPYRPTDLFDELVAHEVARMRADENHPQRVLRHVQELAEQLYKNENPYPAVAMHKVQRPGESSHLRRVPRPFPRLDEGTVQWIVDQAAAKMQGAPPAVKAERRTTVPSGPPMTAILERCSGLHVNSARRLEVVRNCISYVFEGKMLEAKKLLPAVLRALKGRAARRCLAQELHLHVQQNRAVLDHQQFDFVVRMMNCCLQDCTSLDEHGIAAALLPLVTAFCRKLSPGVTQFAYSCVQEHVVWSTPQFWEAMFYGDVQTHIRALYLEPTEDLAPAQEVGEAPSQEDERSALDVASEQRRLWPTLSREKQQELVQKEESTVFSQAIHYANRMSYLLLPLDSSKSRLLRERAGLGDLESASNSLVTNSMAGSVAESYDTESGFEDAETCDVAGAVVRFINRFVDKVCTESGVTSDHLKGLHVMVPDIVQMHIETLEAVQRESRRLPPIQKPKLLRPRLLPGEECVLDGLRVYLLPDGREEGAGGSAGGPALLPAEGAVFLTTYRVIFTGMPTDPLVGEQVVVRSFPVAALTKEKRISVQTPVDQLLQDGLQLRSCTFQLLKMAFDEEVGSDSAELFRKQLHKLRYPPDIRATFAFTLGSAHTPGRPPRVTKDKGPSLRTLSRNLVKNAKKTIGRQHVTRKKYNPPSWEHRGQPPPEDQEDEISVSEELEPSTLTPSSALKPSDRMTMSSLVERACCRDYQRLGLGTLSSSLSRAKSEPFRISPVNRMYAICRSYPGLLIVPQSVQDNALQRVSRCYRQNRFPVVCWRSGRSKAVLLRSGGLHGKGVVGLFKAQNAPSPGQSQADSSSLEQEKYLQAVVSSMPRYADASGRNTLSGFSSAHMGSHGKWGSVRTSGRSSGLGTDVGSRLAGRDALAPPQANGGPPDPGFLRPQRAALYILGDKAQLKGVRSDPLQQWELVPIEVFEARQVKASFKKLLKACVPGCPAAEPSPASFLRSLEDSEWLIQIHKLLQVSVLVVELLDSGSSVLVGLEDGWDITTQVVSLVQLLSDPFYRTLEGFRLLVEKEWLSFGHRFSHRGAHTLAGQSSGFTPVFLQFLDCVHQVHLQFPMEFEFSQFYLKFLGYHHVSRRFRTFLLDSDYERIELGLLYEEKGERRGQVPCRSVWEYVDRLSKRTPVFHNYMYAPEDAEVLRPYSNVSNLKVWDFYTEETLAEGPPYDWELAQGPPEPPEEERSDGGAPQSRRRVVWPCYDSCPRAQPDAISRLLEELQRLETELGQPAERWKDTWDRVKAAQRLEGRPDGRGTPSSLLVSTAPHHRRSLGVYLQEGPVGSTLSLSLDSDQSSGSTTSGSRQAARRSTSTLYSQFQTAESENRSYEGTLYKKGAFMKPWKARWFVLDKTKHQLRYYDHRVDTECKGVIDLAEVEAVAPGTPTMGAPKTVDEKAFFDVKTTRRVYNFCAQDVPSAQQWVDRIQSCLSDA

Compound in the first experiment: Cn1cc(-c2ccc3c(c2)CCN3C(=O)Cc2cccc(C(F)(F)F)c2)c2c(N)ncnc21
In words: log2 fold change, soluble protein after heating vs DMSO (PISA); higher = thermal stabilisation; K562 lysate, 10 uM; active = over 0.2 and 3.5 SD of the protein, either way, in both replicates (recomputed). A digest of the protocol:
(§1)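 Dounce homogenisation of K562 pellets in PBS pH 7.4 with 1 mM MgCl2 produced a crude extract, used at 1 mg/mL protein. Exposure to 10 μM compound lasted 30 min, and aliquots were then heated for 3 min across 48°C-58°C, pooled and brought to 0.5% NP-40 at 4°C. The supernatant after 21,000xg for 90 min was quantified by TMTpro 16plex LC-MS/MS with channel sums equalised. Duplicate values are given as log-two fold change in thermal stability relative to solvent controls.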
Regarding RNF113A (UniProt O15541), the log2 fold change was 0.04 (inactive).

Regarding RCOR1 (UniProt Q9UKL0), the log2 fold change was 0.003 (inactive).

Regarding RBM4 (UniProt Q9BWF3), the log2 fold change was 0.03 (inactive).

With SBF1 isoform 4 (UniProt O95248), the log2 fold change was 0.047 (inactive).

As to RBSN (UniProt Q9H1K0), the log2 fold change is -0.004 (inactive).

On to RAPGEF2, A0A2R8YGD3, for which the log2 fold change is 0.008 (inactive).

As to RBBP7 (UniProt Q16576), the log2 fold change was -0.006 (inactive).

Turning to S100A11 (UniProt P31949), the log2 fold change is -0.02 (inactive).

As for RPN2 (UniProt P04844), the log2 fold change is -0.006 (inactive).

Turning to RXRB isoform 3 (UniProt P28702), the log2 fold change was 0.095 (inactive).

Compound in another experiment: Cn1cc(CNCC2CCN(c3ncc(C(=O)NO)cn3)CC2)c2ccccc21 [quisinostat]
Described as above. A digest of the protocol: as §1
For the target RTN4IP1 (UniProt Q8WWV3), the log2 fold change was -0.033 (inactive).

With SATB2 (UniProt Q9UPW6), the log2 fold change was -0.06 (inactive).

On to RRAGA (UniProt Q7L523), for which the log2 fold change is -0.045 (inactive).

In the case of RFC2 (UniProt P35250), the log2 fold change was -0.04 (inactive).

SASS6 (UniProt Q6UVJ0): the log2 fold change was -0.045 (inactive).

Regarding SEC16A isoform 5 (UniProt O15027), the log2 fold change was -0.054 (inactive).

In the case of SEH1L isoform 1 (UniProt Q96EE3), the log2 fold change was -0.008 (inactive).

On to RECQL5 (UniProt O94762), for which the log2 fold change is -0.013 (inactive).

Take SAR1A (UniProt Q9NR31): the log2 fold change was 0.095 (inactive).

Regarding RAP1GAP isoform 4 (UniProt P47736), the log2 fold change is -0.046 (inactive).

Turning to RNASEL (UniProt Q05823), the log2 fold change is -0.06 (inactive).

RIOK3 (UniProt O14730): the log2 fold change was -0.063 (inactive).

For RRM1 (UniProt P23921), the log2 fold change was -0.018 (inactive).

For the target RBBP8 isoform 2 (UniProt Q99708), the log2 fold change is 0.074 (inactive).

In the case of REEP5 (UniProt Q00765), the log2 fold change is 0.005 (inactive).

As to RAB21 (UniProt Q9UL25), the log2 fold change was -0.023 (inactive).

Regarding RDH14 (UniProt Q9HBH5), the log2 fold change was -0.016 (inactive).

As for SDHA (UniProt P31040), the log2 fold change was -0.022 (inactive).

For RABL3 (UniProt Q5HYI8), the log2 fold change is -0.056 (inactive).

For the target RBMX (UniProt P38159), the log2 fold change was 0.042 (inactive).

RNASEH2B (UniProt Q5TBB1): the log2 fold change was -0.059 (inactive).

For the target RAC2 (UniProt P15153), the log2 fold change is 0.021 (inactive).

As to RPS6KA3 (UniProt P51812), the log2 fold change was -0.046 (inactive).

Regarding RNF113A (UniProt O15541), the log2 fold change is 0.063 (inactive).

On to RCOR1 (UniProt Q9UKL0), for which the log2 fold change was 0.015 (inactive).

As to RBM4 (UniProt Q9BWF3), the log2 fold change is 0.033 (inactive).

Turning to SBF1 isoform 4 (UniProt O95248), the log2 fold change is -0.103 (inactive).

For RBSN (UniProt Q9H1K0), the log2 fold change was -0.04 (inactive).

In the case of RAPGEF2, A0A2R8YGD3, the log2 fold change was -0.018 (inactive).

As for RBBP7 (UniProt Q16576), the log2 fold change was -0.041 (inactive).

Turning to S100A11 (UniProt P31949), the log2 fold change is 0.05 (inactive).

Take RPN2 (UniProt P04844): the log2 fold change was 0.049 (inactive).

RXRB isoform 3 (UniProt P28702): the log2 fold change was -0.038 (inactive).

Compound in a further experiment: Cn1cncc1[C@@](N)(c1ccc(Cl)cc1)c1ccc2c(c1)c(-c1cccc(Cl)c1)cc(=O)n2C [tipifarnib]
Described as above. A digest of the protocol: as §1
On to RTN4IP1 (UniProt Q8WWV3), for which the log2 fold change is 0.245 (inactive).

For SATB2 (UniProt Q9UPW6), the log2 fold change is 0.009 (inactive).

With RRAGA (UniProt Q7L523), the log2 fold change is 0.109 (inactive).

As to RFC2 (UniProt P35250), the log2 fold change was -0.014 (inactive).

Take SASS6 (UniProt Q6UVJ0): the log2 fold change was -0.03 (inactive).

Regarding SEC16A isoform 5 (UniProt O15027), the log2 fold change is -0.036 (inactive).

Take SEH1L isoform 1 (UniProt Q96EE3): the log2 fold change was -0.008 (inactive).

As for RECQL5 (UniProt O94762), the log2 fold change is -0.064 (inactive).

Regarding SAR1A (UniProt Q9NR31), the log2 fold change is -0.172 (inactive).

Turning to RAP1GAP isoform 4 (UniProt P47736), the log2 fold change was -0.013 (inactive).

As for RNASEL (UniProt Q05823), the log2 fold change was -0.016 (inactive).

In the case of RIOK3 (UniProt O14730), the log2 fold change was 0.008 (inactive).

Consider RRM1 (UniProt P23921), for which the log2 fold change is 0.007 (inactive).

On to RBBP8 isoform 2 (UniProt Q99708), for which the log2 fold change is 0.022 (inactive).

Regarding REEP5 (UniProt Q00765), the log2 fold change is 0.026 (inactive).

As for RAB21 (UniProt Q9UL25), the log2 fold change was -0.051 (inactive).

On to RDH14 (UniProt Q9HBH5), for which the log2 fold change is 0.065 (inactive).

With SDHA (UniProt P31040), the log2 fold change is -0.034 (inactive).

Take RABL3 (UniProt Q5HYI8): the log2 fold change is 0.08 (inactive).

With RBMX (UniProt P38159), the log2 fold change was 0.005 (inactive).

Regarding RNASEH2B (UniProt Q5TBB1), the log2 fold change was -0.009 (inactive).

For RAC2 (UniProt P15153), the log2 fold change is 0 (inactive).

In the case of RPS6KA3 (UniProt P51812), the log2 fold change is -0.023 (inactive).

For RNF113A (UniProt O15541), the log2 fold change is -0.019 (inactive).

Turning to RCOR1 (UniProt Q9UKL0), the log2 fold change was -0.022 (inactive).

RBM4 (UniProt Q9BWF3): the log2 fold change was -0.067 (inactive).

As for SBF1 isoform 4 (UniProt O95248), the log2 fold change is 0.162 (inactive).

For RBSN (UniProt Q9H1K0), the log2 fold change was -0.036 (inactive).

Take RAPGEF2, A0A2R8YGD3: the log2 fold change is -0.017 (inactive).

In the case of RBBP7 (UniProt Q16576), the log2 fold change is 0.014 (inactive).

As for S100A11 (UniProt P31949), the log2 fold change was 0.041 (inactive).

Consider RPN2 (UniProt P04844), for which the log2 fold change is -0.015 (inactive).

As to RXRB isoform 3 (UniProt P28702), the log2 fold change was -0.052 (inactive).
